Compound activity deposited in PubChem by The Scripps Research Institute Molecular Screening Center.
Compounds with a hit are over-represented: about 4.1% of the library has one in this group of screens.
DAX1 inh-1: DAX1 (NR0B1) inhibition, primary screen; HEK293T StAR-luciferase reporter, SF-1/DAX-1 repression relief; inhibition, % at 6.8 µM; 370,000 compounds, 1.1% hits;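 active = inhibition above the mean over all tested compounds plus 3 SD, cut at about 3.6% in these data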;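 also: higher inhibition means more luminescence from relief of DAX-1 repression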
hcDAF12 agonist: activates DAF-12 receptor from parasite H. contortus; 370,000 compounds, 1.4% hits; HEK293 hcDAF-12 lit1-tk-luc reporter, luminescence; 0% DMSO, 100% Δ7-dafachronic acid; activation, % at 6.8 µM;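 active = activation above the mean of all tested compounds plus 3 SD, cut at about 5.5% in these data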
hgDAF12 agonist: agonists of H. glycines DAF-12 nuclear receptor; HEK293 GAL4-hgDAF12 UAS-luciferase reporter, agonist luminescence; normalized to butyrate control; activation, % at 6.8 µM; 370,000 compounds, 1.8% hits; AID 687014;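 active = activation above a cutoff set at the mean of all screened compounds plus 3 SD, cut at about 10% in these data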
DAX1 inh-2: NR0B1 (DAX1) inhibition; P51843; HEK293 Gal4-DAX1 luciferase reporter, luminescence; inhibition, % at 6.75 µM; 340,000 compounds, 0.99% hits; AID 504766;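 active = inhibition above the mean over all tested compounds plus 3 SD, cut at about 4.2% in these data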;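 also: inhibition shows as a rise in luminescence from relieved DAX1 repression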
Target sequence (P51843 207-470 limits assumed): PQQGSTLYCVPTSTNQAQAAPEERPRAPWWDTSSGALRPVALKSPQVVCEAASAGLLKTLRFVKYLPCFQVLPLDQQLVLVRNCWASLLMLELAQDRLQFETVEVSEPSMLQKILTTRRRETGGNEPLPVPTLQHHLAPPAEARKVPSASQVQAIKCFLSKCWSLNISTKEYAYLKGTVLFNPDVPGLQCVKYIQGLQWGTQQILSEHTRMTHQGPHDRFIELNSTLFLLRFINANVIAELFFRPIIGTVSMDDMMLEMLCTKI
ssDAF-12 act: activators of S. stercoralis DAF-12 nuclear receptor; HEK293 ssDAF-12/GRIP1 lit1-tk-luc reporter, luminescence; % of 3 µM dafachronic acid response; activation, % at 6.8 µM; 370,000 compounds, 1% hits; AID 652126;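 active = activation above the mean over all tested compounds plus 3 SD, cut at about 0.9% in these data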
Each line names hits and unclear results; the compound was inactive in the other large screens.

CC(C)C[C@@H]1COc2cc(NCCO)ccc2S(=O)(=O)N1	none (no result: DAX1 inh-2)
COc1cccc(/C=N/NC(=S)Nc2cccc(C(=O)O)c2)c1	ssDAF-12 act 1.6
S=C(NN=C(C1CC1)C1CC1)Nc1ccccc1	DAX1 inh-2 6.8
CC(C)(C)c1ccc(C#C[C@@H]2C=C[C@H](O)[C@@H](COC(=O)Nc3ccccc3)O2)cc1	hcDAF12 agonist 5.8, ssDAF-12 act 1.9 (no result: DAX1 inh-2)
Cc1ccc(-c2cc(C(=O)NN=Cc3ccc(F)cc3)[nH]n2)cc1C	hgDAF12 agonist 11 (no result: DAX1 inh-2)
CCn1cnc2cc(NCc3ccc(Br)cc3)ccc21	none (no result: DAX1 inh-2)
COc1cc(OC)c(OC)cc1C=Cc1ccc2ccccc2n1	none
O=C(CCNC(=O)c1ccccc1Cl)Nc1nc2ccccc2s1	hcDAF12 agonist 6.4
Cn1c(=O)[nH]c(=O)c2c1nc(Br)n2C/C=N/NC(=O)c1ccccc1	DAX1 inh-2 4.6
O=C(CCc1ccccc1)N[C@H]1[C@H](O)CCC[C@@]12C(=O)N(Cc1ccccc1)c1ccc(-c3ccccc3)cc12	none (no result: DAX1 inh-2)
O=c1c2ccccc2sn1-c1ccc(S(=O)(=O)N2CCCC2)cc1	none
CCCc1cc(=O)[nH]c(N/N=C/C=C\c2ccccc2)n1	DAX1 inh-2 4.9
O=C(CSc1nc2ccc(Cl)cc2[nH]1)c1cccs1	ssDAF-12 act 1.0
CC(=O)c1cccc(NC(=S)NC(=O)c2cccc(C)c2)c1	hgDAF12 agonist 13
O=C(N/N=C/c1ccccn1)c1cccs1	ssDAF-12 act 1.5
COc1cc(C)c(C(=O)Oc2cc(C)c(C(=O)O)c(O)c2C)c(OC)c1C	DAX1 inh-2 4.3
O=C(Nc1nnc(-c2ccccc2)s1)c1ccccc1O	none
Cc1oc(-c2ccccc2Cl)nc1CN1CCCCC1c1cccnc1 (stereo unspecified)	none
CC(c1ccccc1)n1cc(C(=O)N2CCCN(Cc3ccccc3)CC2)nn1 (stereo unspecified)	none (no result: DAX1 inh-2)
COCCCNC(=O)C[C@@H]1C[C@@]2(C(=O)OC)CCCCC=C2N(Cc2ccc3c(c2)OCO3)C1=O	none (no result: DAX1 inh-2)
O=C(CN1C(=O)NC2(CCCCCC2)C1=O)Nc1ccc(OC(F)(F)F)cc1	none
COc1ccc(-c2cc(-c3ccccc3)c(-c3ccccc3)nn2)cc1	none (no result: DAX1 inh-2)
CCNc1nc(-c2ccc(Cl)cc2)cs1	hgDAF12 agonist 12
COc1cccc(-n2c(Cc3cc(=O)[nH]c(=O)[nH]3)nnc2SCC(=O)N2CCCCCC2)c1	hcDAF12 agonist 6.3
Cc1[nH]c2c([N+](=O)[O-])cccc2c1C	DAX1 inh-2 4.2
O=c1c2ccccc2sn1-c1ccc(S(=O)(=O)N2CCCCC2)cc1	ssDAF-12 act 1.1
CCCCCCCCN1C(=O)[C@@H](CC(=O)NCc2ccccc2)C[C@@]2(C(=O)OC)C1=C[C@H](C1CCCC1)O[C@@H]2C	none (no result: DAX1 inh-2)
O=C(CN(Cc1ccco1)C(=O)c1cccc(F)c1)Nc1ccccc1C(F)(F)F	DAX1 inh-1 3.7
CCC(C)CCN1C(Nc2ccccc2)=NC[C@@H]1CC(C)C (stereo partly specified)	DAX1 inh-2 4.8
c1ccc(-c2nnc3sc(-c4ccncc4)nn23)cc1	none
COc1cccc(C2Oc3ccccc3C3CC(c4cccs4)=NN32)c1 (stereo unspecified)	hcDAF12 agonist 5.8 (no result: DAX1 inh-2)
CCCSc1nnc(CSc2ncccn2)n1C	hcDAF12 agonist 5.9
CC(C)(C)c1nnc(NC(=S)Nc2ccccc2)s1	hgDAF12 agonist 11
COc1cc(Cl)cc(/C=C/c2ccc3cccc(O)c3n2)c1OC	none
Cc1ccc(-n2c(SCC(=O)N/N=C/C=C\c3ccccc3[N+](=O)[O-])nnc2-c2ccccc2)cc1	none (no result: DAX1 inh-2)
CCC1CCCCN1C(=O)CSc1nnc(-c2cccs2)o1 (stereo unspecified)	ssDAF-12 act 1.0
Cc1cccc(C)c1NC(=O)C(c1ccncc1)n1c(=O)c(-c2cc3ccccc3[nH]2)nc2ccccc21 (stereo unspecified)	hcDAF12 agonist 6.4, hgDAF12 agonist 11, ssDAF-12 act 1.0 (no result: DAX1 inh-2)
CN(C)S(=O)(=O)c1cccc(C(=O)N/N=C\c2ccc(-c3ccccn3)cc2)c1	none (no result: DAX1 inh-2)
C[C@H]1[C@@H](NC(=O)c2ccc(C(C)(C)C)cc2)CC[C@@]23CCCN2C(=O)CCC[C@@H]13	none (no result: DAX1 inh-1, DAX1 inh-2)
Cc1cc(C)cc(NC(=O)N2CCC(c3nc4ccc(Cl)cc4[nH]3)CC2)c1	none (no result: DAX1 inh-2)
CCc1ccc(NC(=O)C(=O)N/N=C(\C)CC(=O)Nc2ccc(OC)cc2)cc1	none
O=C1C2CCCN2C(c2ccccc2)N1c1cccc(Cl)c1 (stereo unspecified)	none
COCCCn1cc(CN2CC(N3CCN(CCN(C)C)CC3)CS2(=O)=O)nn1 (stereo unspecified)	none (no result: DAX1 inh-2)
CN(C)S(=O)(=O)c1cccc(C(=O)N/N=C\c2cccc(C#N)c2)c1	none (no result: DAX1 inh-2)
O=C(CCCc1ccccc1)Nc1cccc(C(=O)O)c1	DAX1 inh-1 4.5, hgDAF12 agonist 12
C=CCN1C(=O)[C@@H](CC(=O)NCc2ccccc2)[C@]2(C(=O)OCC)CCCCC/C=C/12	none (no result: DAX1 inh-2)
COC(=O)c1ccc2nc(-c3ccc(Cl)cc3)c(CC3CCCCC3)n2c1	none (no result: DAX1 inh-2)
COc1ccc(-n2c(SCC(=O)N(CC(C)C)CC(C)C)nnc2-c2ccncc2)cc1	none (no result: DAX1 inh-2)
Cc1csc2c(=O)sc(NC(=O)c3ccc(F)cc3Cl)nc12	none
CNC(=S)Nc1cccc(C(=O)O)c1	ssDAF-12 act 1.4
COC(=O)c1ccc2nc(-c3ccc(C)cc3)c(Cc3ccsc3)n2c1	none (no result: DAX1 inh-2)
O=C(Nc1ccc(F)cc1F)C1CCN(c2ncnc3c2sc2cccc(F)c23)CC1	none
Cc1cc(C(=O)Nc2ccc3c(c2)OCCO3)co1	DAX1 inh-1 4.1, hcDAF12 agonist 6.1
O=C(CN1C(=O)C2CCCCC2C1=O)OCn1nnc2ccccc2c1=O (stereo unspecified)	DAX1 inh-2 6.4
CNc1cncc(-c2ccc(OC)c(OC)c2)n1	hgDAF12 agonist 11, ssDAF-12 act 3.4 (no result: DAX1 inh-2)
Cc1ccc(C(=O)NNC(=O)c2cccc(C)c2)cc1	hgDAF12 agonist 11
Cc1ccc(Cn2cc(CN3[C@H](Cc4ccccc4)COc4cc(Br)ccc4S3(=O)=O)nn2)cc1	none (no result: DAX1 inh-2)
O=C(N/N=C/c1ccc(-c2cccc([N+](=O)[O-])c2)o1)c1cccs1	hcDAF12 agonist 5.7, ssDAF-12 act 1.8
COc1ccccc1N1CCN(/N=C/c2ccc(C(=O)O)cc2)CC1	hgDAF12 agonist 11
COC(=O)CCC1NC(=O)C(Cc2c[nH]c3ccccc23)NC(=O)C2CC(=O)OC(C)C(NC(=O)C(C)NC(=O)C3CCCN3C(=O)C3CCCN3C(=O)C(C)NC(C)=O)C(=O)NC(CC(C)C)C(=O)NC(CCCCNC(=O)CCC(C(=O)NC(Cc3ccc(O)cc3)C(=O)O)NC1=O)C(=O)NC(Cc1c[nH]c3ccccc13)C(=O)N1CCCC1C(=O)NC(CO)C(=O)N2 (stereo unspecified)	none (no result: DAX1 inh-2)
COc1ccccc1-c1cc2nc(-c3ccccc3)cc(N3CCN(C(=O)c4ccoc4)CC3)n2n1	none
CCOC(=O)Cc1c(C)nc(SC)[nH]c1=O	hgDAF12 agonist 11
CC(C)n1c(=O)c2ccccc2n1Cc1cn(Cc2cccnc2)nn1	none (no result: DAX1 inh-2)
O=C(c1cc2ccccc2[nH]1)N1O[C@@H]2C=C[C@H]1C2	hcDAF12 agonist 6.2
COc1ccc(S[C@]2(C(=O)N3CCOCC3)CC(=O)N(C(=O)c3ccccc3)[C@@H]2c2ccc(OC)cc2)cc1	none (no result: DAX1 inh-2)
CCOC(=O)C1CCCN(CC(=O)c2c[nH]c3ccc(C)cc23)C1 (stereo unspecified)	ssDAF-12 act 1.3 (no result: DAX1 inh-2)
CCc1ccccc1N=Nc1c(N)[nH]n(-c2ccccc2)c1=O	hgDAF12 agonist 11 (no result: DAX1 inh-2)
